This is part of a sample that, as a whole, favours compounds with a hit. Of some 83,000 tested, about 20% had one in any assay.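 Activity criterion: percent growth below 10, measured after cells in 96-well plates were exposed to a single compound concentration for 48 hours.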 Activity calls are given as the source filed them.
Key:
Experiment in all cases: NCI-60 one-dose screen, 48 h (100 = growth as untreated, 0 = no growth, -100 = all killed)
Conditions in all cases: 10 µM unless noted
HCT-15 colon = tested on: HCT-15 colon
HT29 colon = tested on: HT29 colon
SNB-75 CNS = tested on: SNB-75 CNS
SNB-19 CNS = tested on: SNB-19 CNS
U251 CNS = tested on: U251 CNS
PC-3 prostate = tested on: PC-3 prostate
SK-MEL-5 melanoma = tested on: SK-MEL-5 melanoma
UACC-62 melanoma = tested on: UACC-62 melanoma
LOX IMVI melanoma = tested on: LOX IMVI melanoma
SK-MEL-28 melanoma = tested on: SK-MEL-28 melanoma

Measured: growth

CCc1c(Cl)nc(N)nc1Nc1ccc(C)c(C)c1
inactive: HCT-15 colon 55.7% | HT29 colon 102% | SNB-75 CNS 93.5% | SNB-19 CNS 96.2% | U251 CNS 88.1% | PC-3 prostate 95.8% | SK-MEL-5 melanoma 92.9% | UACC-62 melanoma 92.8% | LOX IMVI melanoma 85.7% | SK-MEL-28 melanoma 103%

CN1CCN(CCNc2nccc(-c3c(-c4cccc(O)c4)nc4sccn34)n2)S1(=O)=O
inactive: HCT-15 colon 50.6% | HT29 colon 43.9% | SNB-75 CNS 54.2% | SNB-19 CNS 115% | U251 CNS 94.2% | PC-3 prostate 68.5% | SK-MEL-5 melanoma 33% | LOX IMVI melanoma 23.8% | SK-MEL-28 melanoma 15%
active: UACC-62 melanoma 3.85%

COc1cc2c3c(c4c5ccccc5[nH]c4c2c(OC)c1OC)C(=O)N(CCN1CCOCC1)C3=O
inactive: HCT-15 colon 50% | HT29 colon 34.2% | SNB-75 CNS 86.4% | SNB-19 CNS 51.9% | U251 CNS 51.8% | PC-3 prostate 48.4% | SK-MEL-5 melanoma 54.7% | UACC-62 melanoma 43.3% | LOX IMVI melanoma 45% | SK-MEL-28 melanoma 99.2%

CCOC(=O)c1cc(C(=O)c2ccc(OC)c(OC)c2)n2c1ccc1ccccc12
inactive: HCT-15 colon 84.5% | HT29 colon 103% | SNB-75 CNS 48.5% | SNB-19 CNS 94% | U251 CNS 96.2% | PC-3 prostate 81.7% | SK-MEL-5 melanoma 89.8% | UACC-62 melanoma 74.3% | LOX IMVI melanoma 85.1% | SK-MEL-28 melanoma 106%

O=C1Nc2cc(-c3cccc([N+](=O)[O-])c3)ccc2/C1=C/c1ccc[nH]1
inactive: HCT-15 colon 28% | HT29 colon 91.1% | SNB-75 CNS 64.6% | SNB-19 CNS 101% | U251 CNS 98.8% | PC-3 prostate 86.8% | SK-MEL-5 melanoma 70.3% | UACC-62 melanoma 83.9% | LOX IMVI melanoma 90% | SK-MEL-28 melanoma 106%

O=C(CCN1CCCC1)Nc1ccc2c(Nc3ccc(F)cc3)c3ccccc3nc2c1
active: HCT-15 colon -31.9% | HT29 colon 4.15% | U251 CNS -42.1% | PC-3 prostate 8.99% | LOX IMVI melanoma -61.2% | SK-MEL-28 melanoma -40.8%
inactive: SNB-75 CNS 16.3% | SNB-19 CNS 13.8% | SK-MEL-5 melanoma 33.9% | UACC-62 melanoma 21.5%

N#C/C(=C\c1cccc(C#N)c1)c1ccccc1
inactive: HCT-15 colon 111% | HT29 colon 96.6% | SNB-75 CNS 88.9% | SNB-19 CNS 109% | U251 CNS 89.2% | PC-3 prostate 99.7% | SK-MEL-5 melanoma 101% | UACC-62 melanoma 108% | LOX IMVI melanoma 98.9% | SK-MEL-28 melanoma 115%

COc1cc(CC(=O)n2ncc3ccc(N)cc32)cc(OC)c1OC
inactive: HCT-15 colon 88.2% | HT29 colon 109% | SNB-75 CNS 87.3% | SNB-19 CNS 101% | U251 CNS 98.4% | PC-3 prostate 88.2% | SK-MEL-5 melanoma 92.9% | UACC-62 melanoma 92.9% | LOX IMVI melanoma 90.1% | SK-MEL-28 melanoma 99.9%

COC(=O)C1=C(C(=O)ON)C2C=CC1(C(Cc1ccccc1)Nc1ccccc1)O2 (stereo not given)
active: HCT-15 colon -53.8%
inactive: HT29 colon 37.9% | SNB-75 CNS 106% | SNB-19 CNS 106% | U251 CNS 94.6% | PC-3 prostate 100% | SK-MEL-5 melanoma 104% | UACC-62 melanoma 89.9% | LOX IMVI melanoma 75.8% | SK-MEL-28 melanoma 65.4%

CCCCC[n+]1ccc(SCC(=O)N(C)c2ccc(Oc3ccccc3)cc2)c2ccccc21
inactive: HCT-15 colon 100% | HT29 colon 101% | SNB-75 CNS 115% | SNB-19 CNS 89.1% | U251 CNS 95.8% | PC-3 prostate 103% | SK-MEL-5 melanoma 95.2% | UACC-62 melanoma 75.4% | LOX IMVI melanoma 102% | SK-MEL-28 melanoma 108%

O=C(C1CCC1)N1N=C(c2ccc(-n3ccc(C(F)(F)F)n3)cc2)CC1c1ccc[nH]1 (stereo not given)
inactive: HCT-15 colon 85.6% | HT29 colon 89.8% | SNB-75 CNS 101% | SNB-19 CNS 95.9% | U251 CNS 82.2% | PC-3 prostate 76.5% | SK-MEL-5 melanoma 100% | UACC-62 melanoma 90.5% | LOX IMVI melanoma 92.8% | SK-MEL-28 melanoma 104%

COc1cccc(C(=O)NNc2nc(Cl)nc(N3CCN(C(c4ccccc4)c4ccccc4)CC3)n2)c1
inactive: HCT-15 colon 13.3% | HT29 colon 20.3% | SNB-75 CNS 89.3% | SNB-19 CNS 77.4% | U251 CNS 100% | PC-3 prostate 34.3% | SK-MEL-5 melanoma 91.2% | UACC-62 melanoma 76.5% | SK-MEL-28 melanoma 89.1%
active: LOX IMVI melanoma 2.99%

O=Cc1cc2ccccc2nc1Oc1ccc(C(F)(F)F)cc1
inactive: HCT-15 colon 80.8% | HT29 colon 94.1% | SNB-75 CNS 83.2% | SNB-19 CNS 90.7% | U251 CNS 81.6% | PC-3 prostate 67.8% | SK-MEL-5 melanoma 94.5% | UACC-62 melanoma 72.5% | LOX IMVI melanoma 74.3% | SK-MEL-28 melanoma 107%

CN1CCC(=C(c2ccccc2)c2ccccc2)C(c2ccccc2)C1 (stereo not given)
inactive: HCT-15 colon 82.5% | HT29 colon 82.9% | SNB-75 CNS 88% | SNB-19 CNS 95.5% | U251 CNS 93.3% | PC-3 prostate 93.6% | SK-MEL-5 melanoma 101% | UACC-62 melanoma 97.1% | LOX IMVI melanoma 86% | SK-MEL-28 melanoma 110%

COc1cc2c(c(OC)c1OC)CCC(c1cccc(NC(=O)c3cccc(Br)c3)c1)O2 (stereo not given)
inactive: HCT-15 colon 87.7% | HT29 colon 87% | SNB-75 CNS 86.8% | SNB-19 CNS 94.5% | U251 CNS 93.5% | PC-3 prostate 76.1% | SK-MEL-5 melanoma 88.2% | UACC-62 melanoma 70.1% | LOX IMVI melanoma 92.4% | SK-MEL-28 melanoma 90.9%

COc1cc(NC(C)CCCNC(=O)CCC(=O)NCCCNCCCCCCCCNCCCNC(=O)CCC(=O)NCCCC(C)Nc2cc(OC)cc3cccnc23)c2ncccc2c1 (stereo not given)
inactive: HCT-15 colon 108% | HT29 colon 67.5% | SNB-75 CNS 54.2% | SNB-19 CNS 57.9% | U251 CNS 35.1% | PC-3 prostate 77.6% | SK-MEL-5 melanoma 97.1% | UACC-62 melanoma 84.2% | LOX IMVI melanoma 35.7% | SK-MEL-28 melanoma 78.1%

OC(c1cccc(C(F)(F)F)c1)c1cnccc1NC1CCCCC1 (stereo not given)
inactive: HCT-15 colon 81.3% | HT29 colon 37.9% | SNB-75 CNS 72.1% | SNB-19 CNS 89.3% | U251 CNS 76% | PC-3 prostate 69.4% | SK-MEL-5 melanoma 69.6% | UACC-62 melanoma 74% | LOX IMVI melanoma 82.4% | SK-MEL-28 melanoma 98.4%

C[C@@H](Nc1ncnc2ccc(-c3cnc(N)nc3)cc12)c1ccc(F)cc1
inactive: HCT-15 colon 88.6% | HT29 colon 84.9% | SNB-75 CNS 69.5% | SNB-19 CNS 76.1% | U251 CNS 80.9% | PC-3 prostate 69.1% | SK-MEL-5 melanoma 73.2% | UACC-62 melanoma 69.2% | LOX IMVI melanoma 78.4% | SK-MEL-28 melanoma 92.5%

O=C1/C=C/[C@@H](O)[C@@H]2C[C@@H](O)C[C@H]2/C=C/CCC[C@H](CCc2cccc3ccccc23)O1
active: HCT-15 colon 7.46% | HT29 colon 3.87% | SK-MEL-5 melanoma -95.9% | LOX IMVI melanoma -55.9% | SK-MEL-28 melanoma 2.17%
inactive: SNB-75 CNS 33% | SNB-19 CNS 30.1% | U251 CNS 23.8% | PC-3 prostate 20.6% | UACC-62 melanoma 11.9%

Cc1nc2sccn2c1-c1nc2sccn2c1/C=C1/C(=O)Nc2ccccc21
active: HT29 colon 0.756%
inactive: HCT-15 colon 29.4% | SNB-75 CNS 15.2% | SNB-19 CNS 31.5% | U251 CNS 24.6% | PC-3 prostate 28.7% | SK-MEL-5 melanoma 20.5% | UACC-62 melanoma 33.6% | LOX IMVI melanoma 36.3% | SK-MEL-28 melanoma 45.3%

O=C1Nc2cc(-c3cccc(O)c3)ccc2/C1=C/c1ccc[nH]1
active: HCT-15 colon 9.89% | SNB-75 CNS -13.7% | SK-MEL-5 melanoma 6.19% | LOX IMVI melanoma 7.66%
inactive: HT29 colon 83.3% | SNB-19 CNS 43.4% | U251 CNS 25.9% | PC-3 prostate 35.4% | UACC-62 melanoma 24.1% | SK-MEL-28 melanoma 16.4%

O=S(=O)(NCCCNc1nccc(-c2c(-c3cccc(F)c3)nc3sccn23)n1)c1cccc(F)c1
inactive: HCT-15 colon 22.6% | HT29 colon 30.6% | SNB-75 CNS 88.6% | SNB-19 CNS 76.8% | U251 CNS 70% | PC-3 prostate 27.1% | SK-MEL-5 melanoma 13.5% | LOX IMVI melanoma 39% | SK-MEL-28 melanoma 68.3%
active: UACC-62 melanoma 6.36%

Cc1nn(-c2ccccc2)c(Cl)c1/C=N\N=c1/sc2ccccc2n1C
inactive: HCT-15 colon 103% | HT29 colon 93.3% | SNB-75 CNS 107% | SNB-19 CNS 98.6% | U251 CNS 103% | PC-3 prostate 89.5% | SK-MEL-5 melanoma 104% | UACC-62 melanoma 87.1% | LOX IMVI melanoma 117% | SK-MEL-28 melanoma 103%

Brc1ccc2[nH]cc(-c3cncn3CCc3ccccc3)c2c1
inactive: HCT-15 colon 52.8% | HT29 colon 65.6% | SNB-75 CNS 36.7% | SNB-19 CNS 65.6% | U251 CNS 55.7% | PC-3 prostate 53.9% | SK-MEL-5 melanoma 10.4% | UACC-62 melanoma 52.9% | LOX IMVI melanoma 64.1% | SK-MEL-28 melanoma 69.6%

N/C(=N\C(N)=N\c1nc2ccccc2s1)c1cnccn1
active: SK-MEL-5 melanoma -48.5% | UACC-62 melanoma -20.8%
inactive: HCT-15 colon 11.6% | HT29 colon 24.1% | SNB-75 CNS 35.8% | SNB-19 CNS 37.4% | U251 CNS 35.1% | PC-3 prostate 31.1% | LOX IMVI melanoma 15.1% | SK-MEL-28 melanoma 21.6%

Cc1nc2sccn2c1-c1cn2ccsc2n1
inactive: HCT-15 colon 70.3% | HT29 colon 99.3% | SNB-75 CNS 84.8% | SNB-19 CNS 93.1% | U251 CNS 90.8% | PC-3 prostate 94.6% | SK-MEL-5 melanoma 65.6% | UACC-62 melanoma 83.4% | LOX IMVI melanoma 98.4% | SK-MEL-28 melanoma 104%

Source: PubChem BioAssay (NCI)
